# Test results from PubChem BioAssay (NCATS).
# Records with an inconclusive call do not appear. A number with no mark means an inactive call. The source made the active and inactive calls. Calls follow the shape of the dose curve; as a rule, active = well fitted cell-killing curve with a large enough effect; inconclusive = small, poorly fitted or top-dose-only effect; inactive = flat fitted curve, though single readings scatter.
# Test: Cellular viability qHTS for adrenocortical cancer (ACC) cell line NCI-H295R (AID 1963990); also: nearly all actives have a fitted effect of over 60% in size
# Conditions: CellTiter-Glo ATP luminescence, 48 h; series mostly up to 46.1 µM; activity change, negative = viability loss: at the top concentration
# Excerpt: PI: Naris Nilubol, MD Surgical Oncology Program, National Cancer Institute (NCI) National Institute of Health (NIH), Bethesda, Maryland Adrenocortical cancer (ACC) is a rare malignancy with poor survival outcomes and few treatment options. Currently, mitotane is the only FDA-approved therapy for ACC. Although adjuvant radiation therapy is rarely utilized, it has the potential to improve survival in select cases. Through a quantitative high-throughput drug screen (qHTS), we identified auranofin (AF), a thioredoxin reductase (TXNRD) inhibitor, as a promising candidate drug. This study aims to evaluate whether AF can enhance the efficacy of radiation therapy in the treatment of ACC. Two human ACC cell lines, SW-13 and NCI-H295R, were screened using the National Center for Advancing Translational Sciences (NCATS) Pharmaceutical Collection (NPC) and the Mechanism Interrogation PlatE (MIPE) library (~4,991 compounds). CellTiter-Glo (Cat # G7570, Promega, Madison, WI) was utilized to measure cell viability. Described herein are the results of the corresponding viability assay.
# PROTOCOL TABLE (as described by Inglese J, Shamu CE and Guy RK. 2007) SEQUENCE No. (e.g., 1, 2, 3, etc.); […] (e.g., Cells, Incubation, Reagent, etc.); VALUE; DESCRIPTION. 1; Cells; 5 uL; white, solid-bottom, 1536-well tissue-culture treated plates. 2; Time; overnight culture at 37C with 5% CO2. 3; Compounds and control; 23 nL; Kalypsis pin tool (Wako USA) equipped with a 1536-well pin head to transfer to the assay plates. 4; Time; 48 hours; 37C with 5% CO2. 5; Reagent; 4 uL; CellTiter-Glo luminescent substrate mix. 6; Time; 20 min at room temperature. 7; Detection; Luminescence; ViewLux plate reader NOTES (numbers refer to Sequence numbers above) 1. NCI-H295R cells were harvested from a T175 flask and resuspended in ITS-supplemented DMEM serum-free medium at a concentration of 300 000 cells/mL. Then 5 uL of resuspended cells were dispensed into each well of white, solid-bottom, 1536-well tissue-culture-treated plates using a multidrop combi dispenser. The plates were covered with stainless steel gasket lids. 2-3. The plates were cultured overnight at 37C with 5% CO2. Twenty-three nL of compounds (eight selected concentrations from the NPC / MIPE) or positive control (10 mM stock of bortezomib) in DMSO was transferred to each well of the assay plate using a pin tool (Kalypsys, San Diego, CA, USA). The final concentration of the compounds in the 5 uL assay volume ranged from 0.5 nM to 46 uM. 4-6. After 48 hours of incubation at 37C and 5% CO2, 4 uL of CellTilter-Glo luminescent substrate mix (Promega, Madison, WI, USA) was added to each well. Then the plates were incubated for 20 minutes at room temperature. 7. After incubation, luminescence was measured using a ViewLux plate reader (PerkinElmer, Waltham, MA, USA) with a clear filter was used to measure the number of metabolically competent cells. To determine compound activity in the qHTS assay, the titration-response data for each sample was plotted and modeled by a four-parameter logistic fit yielding IC50 and efficacy (maximal response) values. Raw plate reads for each titration point were normalized relative to positive control ([…], 100% inhibition) and DMSO-only wells (basal, 0%). REFERENCES: Inglese J, Shamu CE and Guy RK, Reporting data from high throughput screening of small molecule libraries, Nature Chemical Biology, 2007, 3(8): 438-441. doi.org/10.1038/nchembio0807-438.
Structure (SMILES),Potency,"activity change, negative = viability loss"
CC(C)c1cnn2c(NCc3ccccc3)cc(NCCCCCCN)nc12,25.1 µM (active),
Cc1nc(N)nc(N)c1-c1ccc(Cl)c(Cl)c1,0.13 µM (active),
O=C(O)CNC(=O)c1nc(Cl)c2ccccc2c1O,,2.72%
COc1cc(C(=O)NC(N)=Nc2ccc(C)c(NC(=O)c3ccc(-c4ccccc4)cc3)c2)cc(OC)c1OC,10 µM (active),
C[C@H](CN1CCCC1)C(=O)c1ccc(C(F)(F)F)cc1,,-2.98%
CC(=O)Nc1ccccc1,,5.41%
CCOc1cc(/C=C2/C(=O)N(c3ccccc3)N=C2C)cc(Cl)c1OCC(=O)OC,,-25.1%
Nc1nccc(Oc2ccc(NC(=O)c3c[nH]cc(-c4ccc(F)cc4)c3=O)cc2F)c1Cl,10 µM (active),
CCOC(=O)n1ccn(C)c1=S,,-23.5%
N#CNC(=NCCCCCCOc1ccc(Cl)cc1)Nc1ccncc1,0.0158 µM (active),
C[Se]CCC(N)C(=O)O (stereo not given),,-0.0726% [at 92.7 µM]
CC[C@@H](C)Nc1cc(C(=O)NC2CC3CCC(C2)N3c2ccc(C(=O)C3CC3)cn2)c(C)cc1C(N)=O (stereo not given in full),0.355 µM (active),
O=C1c2cccc(O)c2C(=O)c2c(O)cc(CO)cc21,,-14.2%
OC1CCC(Nc2ncc3nc(Nc4c(F)cc(F)cc4F)n([C@@H]4CCOC4)c3n2)CC1 (stereo not given in full),,2.57%
COc1ccc(C=Cc2cc(OC)c(OC)c(OC)c2)cc1NC(=O)[C@H](N)CO,0.199 µM (active),
Nc1ccc(C(=O)O)c(O)c1,,-2.17%
CC(=O)N1CCN(c2ccc(O)cc2)CC1,,-11.4%
COc1ccc(CN(CCN(C)C)c2ncccn2)cc1,,-16.2%
Cc1ccc(-n2nc(C(C)(C)C)cc2NC(=O)Nc2ccc(OCCN3CCOCC3)c3ccccc23)cc1,,-22.4%
Nc1ccc(S(=O)(=O)NCc2ccccc2)cc1,,-19.1%

Structure (SMILES),Potency,"activity change, negative = viability loss"
COc1cccc2c(NCc3ccccc3)nc(-n3c(N)nc4ccccc43)nc12,5.62 µM (active),
CN[C@@H](C)[C@H]1[C@H](O)C[C@@]2(C)[C@@H]3CC[C@H]4C(C)(C)[C@@H](NC)CC[C@@]45C[C@@]35CC[C@]12C,,-14.8% [at 9.17 µM]
CCCCCCCCCC(=O)N[C@@H](Cc1c[nH]c2ccccc12)C(=O)N[C@H](CC(N)=O)C(=O)N[C@@H](CC(=O)O)C(=O)N[C@@H]1C(=O)NCC(=O)N[C@@H](CCCN)C(=O)N[C@@H](CC(=O)O)C(=O)N[C@H](C)C(=O)N[C@@H](CC(=O)O)C(=O)NCC(=O)N[C@H](CO)C(=O)N[C@@H]([C@@H](C)CC(=O)O)C(=O)N[C@@H](CC(=O)c2ccccc2N)C(=O)O[C@@H]1C,,4.66% [at 20 µM]
C[C@H]1CC2[C@@H]3CCC4=CC(=O)C=C[C@]4(C)[C@@]3(F)[C@@H](O)C[C@]2(C)[C@@]1(O)C(=O)CO (stereo not given in full),,-9.63%
O=C1[C@@H]2[C@H]3CC[C@H](C3)[C@@H]2C(=O)N1CCCCN1CCN(c2ncccn2)CC1,,7.17%
Oc1cc(O)cc(/C=C/c2ccc(O)c(O)c2)c1,,-31.9%
CCOc1cc(N)c(Cl)cc1C(=O)NCC1CN(Cc2ccc(F)cc2)CCO1 (stereo not given),inactive,
O=C1c2ccccc2C(=O)C1c1ccccc1,,-1.54%
C[C@@H](Oc1cc(C(=O)Nc2ccc(C(=O)N3CCN(C)CC3)cc2)nnc1N)c1c(Cl)ccc(F)c1Cl,2.82 µM (active),
CC(=O)OCCN1C(=O)c2c(C)nc3ccc(S(=O)(=O)N4CCOCC4)cc3c2C1=O,,-12.9%
CN(C)CCOc1ccc(/C(=C(/CCCl)c2ccccc2)c2ccccc2)cc1,8.91 µM (active),
O=C(CN1C(=O)C2(CCCC2)NC[C@H]1c1cc(F)cc(F)c1)Nc1ccc2c(c1)C[C@@]1(C2)C(=O)Nc2ncccc21,,-8.27%
Cc1cccc(C)c1NC(=O)c1cc(S(N)(=O)=O)c(Cl)cc1O,,-33.6%
COc1c2occc2cc2ccc(=O)oc12,inactive,
Cc1cc(Nc2cc(CN3CCOCC3)c3nc(C)c(Cc4ccc(Cl)cc4F)n3n2)n[nH]1,7.94 µM (active),
Cc1[nH]c2ccccc2c1CCNCc1ccc(/C=C/C(=O)NO)cc1,0.112 µM (active),
O=C(c1ccc(Nc2nccc(-c3cc4ccccc4s3)n2)cc1)N1CCC(N2CCCC2)CC1,5.62 µM (active),
COc1cc(F)c(C(C)C)cc1-c1ccc(C(F)(F)F)cc1CN1C(=O)O[C@H](c2cc(C(F)(F)F)cc(C(F)(F)F)c2)[C@@H]1C,,-16%
CC(C)c1ccc(Cn2ccc3c4c(N)nc(NC5CC5)nc4ccc32)cc1,1.12 µM (active),
CC(=O)NCCCCCC(=O)O,,-9.2%
